High-throughput results: PubChem, several laboratories
GRK2 inh: inhibitors of human GRK2 displacing RNA aptamer; P25098; bead flow cytometry, FAM-aptamer displacement from GRK2; inhibition of aptamer binding, % at 10 µM; actives 0.59% (n = 330,000);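 active = inhibition of aptamer binding above 40%, roughly 3 SD of noise, on plates passing a quality check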;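 also: median bead fluorescence of bound FAM aptamer so fluorescent compounds give negative values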
NOD2 RIPK2 PPI: NOD2-RIPK2 protein interaction inhibition; CHO BLA complementation NOD2-RIPK2, CCF4 ratio; inhibition, % at 4.98 µM; actives 0.38% (n = 360,000); in the data active = inhibition above about 21%;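 also: 0% = vehicle only and 100% = reference blocker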
Target sequence (O43353 whole entry, looked up): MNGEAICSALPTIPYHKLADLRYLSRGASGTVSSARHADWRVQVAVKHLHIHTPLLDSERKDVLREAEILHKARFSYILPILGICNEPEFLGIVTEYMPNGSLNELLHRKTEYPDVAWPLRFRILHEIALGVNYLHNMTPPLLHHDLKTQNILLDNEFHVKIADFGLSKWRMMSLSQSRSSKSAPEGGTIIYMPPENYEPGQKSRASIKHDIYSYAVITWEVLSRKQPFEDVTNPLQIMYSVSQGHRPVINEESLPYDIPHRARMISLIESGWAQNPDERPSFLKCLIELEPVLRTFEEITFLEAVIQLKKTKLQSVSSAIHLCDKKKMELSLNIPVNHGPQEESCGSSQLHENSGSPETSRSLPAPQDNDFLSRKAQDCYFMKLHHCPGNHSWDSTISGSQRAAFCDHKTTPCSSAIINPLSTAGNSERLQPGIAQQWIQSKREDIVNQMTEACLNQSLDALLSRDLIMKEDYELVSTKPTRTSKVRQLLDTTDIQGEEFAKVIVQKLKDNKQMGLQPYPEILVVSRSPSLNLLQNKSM
ANO1 block: blocks the mouse calcium-activated chloride channel TMEM16A; normalized B-score (activity score, 25-100; higher = stronger inhibition) at 10 µM; HEK293 TMEM16A/YFP iodide influx fluorescence, ionomycin; AID 588511; Q8BHY3; actives 1.2% (n = 310,000);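 active = ratio plate-corrected score three or more library SD toward inhibition, starting fluorescence score within five deviations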;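 also: score derived from kinetic fluorescence span divided by baseline fluorescence per well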
TLR9-MyD88 block: TLR9-MyD88 interaction inhibition. Q9NR96+Q99836. CHO BLA complementation TLR9-MyD88, CCF4 FRET ratio. inhibition, % at 4.98 µM. actives 0.21% (n = 340,000). AID 504734;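 active = inhibition above the mean over all tested compounds plus 3 SD, cut at about 21% in these data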;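 also: 0% = DMSO only wells and 100% = clavulanate BLA inhibitor control wells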
ANO1 activ: activates or potentiates the mouse TMEM16A chloride channel | Q8BHY3 | HEK293 TMEM16A/YFP-H148Q/I152L, iodide quench fluorescence; active compounds read low | B-score at 10 µM | actives 0.3% (n = 340,000) | AID 623877;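 active = fluorescence-ratio B-score plate-corrected deviation score at least 3 library SD below zero, with starting fluorescence score within 5 deviations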;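 also: channel opened by trigger with iodide after compound preincubation; score built on the fluorescence ratio of max minus min over baseline; more negative score means more quench and so TMEM16A activation or potentiation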
TLR4-MyD88 BLA: inhibitors of human TLR4-MyD88 binding; AID 861; O00206+Q99836; HeLa CL3-4 TLR4/MyD88 BLA complementation, FRET ratio; actives 0.18% (n = 200,000); inhibition, % at 8.4 µM; in the data active = inhibition above about 25%;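 also: 0% = vehicle and 100% = reference inhibitor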
NOD2-RIPK2 conf: confirmation of human NOD2-RIPK2 interaction inhibitors; shares compounds with NOD2 RIPK2 PPI; inhibition, % at 4.98 µM; actives 70% (n = 1,200); CHO cells, NOD2-RIPK2 BLA complementation, CCF4 FRET;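 active = mean inhibition across replicates above a set limit taken from the earlier primary screen, cut at about 21% in these data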;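 also: 0% = DMSO-only wells and the high end = clavulanate BLA-blocked wells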
BLA counter: NOD2-RIPK2 counterscreen BLA reporter activity; inhibition, % at 4.98 µM; CHO BLA reporter, CCF4 FRET ratio; shares compounds with NOD2 RIPK2 PPI; actives 57% (n = 1,200); AID 624371;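 active = mean inhibition above the low-control mean inhibition plus three low-control SD, cut at about 11% in these data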;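 also: 0% = DMSO only wells and 100% = clavulanate high control wells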
Numbers without * were called inactive; i = inactive; . = no result given; ! = a repeat was not active. Only some compounds are listed: those with a hit (about 2.2% of all), similar ones and a draw of the others.

SMILES	GRK2 inh	NOD2 RIPK2 PPI	ANO1 block	TLR9-MyD88 block	ANO1 activ	TLR4-MyD88 BLA	NOD2-RIPK2 conf	BLA counter
CCOC(=O)C1=CC[C@@H](c2ccccc2)N(S(=O)(=O)c2ccc(C)cc2)[C@H]1C#N	.	44*	.	.	.	.	16	-2
C[C@@H](C(=O)N1CCN(c2ccccc2)CC1)N1C(=O)C2CC=CCC2C1=O (some centres undefined)	0	-4	.	-8	i	.	.	.
CC(C)(C)NC(=O)C(c1cccc2ccccc12)n1c(=O)c(-c2cc3ccccc3[nH]2)nc2ccccc21 (centres undefined)	.	40*	.	.	.	.	34*	62*
OC1C2COC(O2)C2OC(c3ccccc3)OC12 (centres undefined)	.	-9	.	.	.	.	.	.
O=c1oc2ccccc2cc1-c1nc(-c2cccs2)cs1	9	32*	i	20	i	17	43*	51*
Nc1nc2ccc(Cl)cc2cc1C(=O)NCCc1c[nH]c2ccccc12	.	4	.	.	.	.	.	.
Cc1ccc(CC(NC(=O)c2ccccc2)C(=O)NC(CC(C)C)C(=O)O)cc1 (centres undefined)	0	59*	i	11	i	11	-2	1
O=C(Nc1ccccc1)C1=C[C@@H](c2ccc(C(F)(F)F)cc2)C[C@@H](OCc2ccc(CO)cc2)O1	.	22*	i	-4	i	-1	0	4
O=C(c1ccccc1)N1CCN(S(=O)(=O)c2ccccc2)CC1	0	31*	i	-9	i	.	-7	-3
O=C(N/N=C/c1c(O)n(Cc2ccccc2)c(=O)c2ccccc12)c1cccnc1	0	19	i	20	i	5	.	.
Cc1[nH]n(-c2ccccc2)c(=O)c1C=Nc1cccc2cccnc12	0	32*	i	19	i	12	35*	32*
COc1ccccc1OCC(=O)N/N=C1/C=C(C)CC1	2	-2	i	2	i	-15	.	.
CCCCNc1c(-c2ccc(SC(C)CC)cc2)nc2ccccn12 (centres undefined)	2	22*!	100*	10	i	.	20	16*
COC(=O)c1cccc(-n2sc3ccccc3c2=O)c1	3	40*	.	12	i	.	36*	13*
CC1=CC(=O)C=C(C)C1=NOS(=O)(=O)c1ccccc1	.	27*	.	-1	i	2	31*	-4
OC(c1cccnc1)c1nc(-c2cccc(F)c2)cs1 (centres undefined)	.	-1	.	.	.	.	.	.
Cc1cc(C)c2sc(N(CCCN(C)C)C(=O)c3ccc(S(=O)(=O)N4CCc5ccccc5C4)cc3)nc2c1	0	24*	i	14	i	.	30*	17*
CCNC(=O)C1(C)CCN(C(=O)c2ccc3c(c2)OCO3)C1 (centres undefined)	.	1	.	.	.	.	.	.
Cc1ccc(C2CC2C(=O)NNC(=S)Nc2cccc(C)c2)cc1 (centres undefined)	1	0	i	3	i	-3	.	.
CCOC(=O)C1CCN(S(=O)(=O)c2ccc3c4c(cccc24)C(=O)N3CC)CC1	4	24*	.	-1	i	.	24*	24*
Cc1noc(C)c1COc1ccccc1C(=O)NCCOc1ccccc1	.	-14	.	-12	i	.	.	.
CC(C)(c1cc(Br)c(O)c(Br)c1)c1cc(Br)c(O)c(Br)c1	3	6	.	-3	i	.	.	.
O=C1C=CC(=O)N1c1ccc2c(c1)Cc1cc(F)ccc1-2	.	23*	.	4	i	.	64*	16*
CCOc1ccc(N2CC(C(=O)NNC(=O)c3ccc(Br)cc3)CC2=O)cc1 (centres undefined)	0	-3	i	5	i	.	.	.
OCCCC1CCCN(Cc2cn[nH]c2-c2ccc(F)cc2F)C1 (centres undefined)	1	22*	i	-1	i	-12	2	-4
SMILES	GRK2 inh	NOD2 RIPK2 PPI	ANO1 block	TLR9-MyD88 block	ANO1 activ	TLR4-MyD88 BLA	NOD2-RIPK2 conf	BLA counter
COc1ccc(OCCN2C(=O)c3cccc(N)c3C2=O)cc1	0	14	i	2	i	.	.	.
CCOC(=O)CC(S(=O)(=O)c1ccccc1)S(=O)(=O)c1ccccc1	.	52*	.	2	.	.	14	10
CCN(c1ccc(OC)cc1)S(=O)(=O)N1CCCC(C(=O)NCc2ccc(OC(C)C)cc2)C1 (centres undefined)	.	-4	.	-20	.	.	.	.
CCCNC(=O)C1(C)CCCN(C(=O)CN2C(=O)c3ccccc3C2=O)C1 (centres undefined)	.	-4	.	.	.	.	.	.
CC1CC(O)C2C3(C)CCCC2(COC3=O)C12CCC1(CCOC1=O)O2 (centres undefined)	.	-11	.	.	.	.	.	.
Cc1ccc(C(=O)c2c(C)oc3c2C(=O)C(=O)c2ccccc2-3)cc1	4	24*	25*	13	-18*	-16	24*	3
CC(/C=C/c1ccc(N(C)C)cc1)=N/N=C1/NC(=O)CC(C(=O)Nc2ccc(Cl)cc2)S1 (centres undefined)	0	24*	i	14	i	7	19	32*
Cc1cc(Cl)ccc1-c1nc(NC(C)C)nc2ccsc12	.	-6	.	.	.	.	.	.
CC(C)(C)NC(=O)C(c1ccccc1)n1c(=O)c(-c2cc3ccccc3[nH]2)nc2ccccc21 (centres undefined)	.	43*	.	.	.	.	40*	65*
CCCCn1c(=O)[nH]c(=O)c2c1nc(Cn1ncc(Cl)c(Cl)c1=O)n2CCC	0	40*	i	16	i	.	55*	13*
FC(F)(F)c1ccccc1-c1ccc2nncn2c1	.	23*	.	.	.	.	-6	0
COC(=O)[C@@]12C[C@@H](CC(=O)NCCC(C)C)C(=O)N(Cc3cccc4ccccc34)C1=CCC(C)(C)C2	.	4	.	.	.	.	.	.
Cc1ccc(C2CC(c3ccccc3)=NN2C(=S)Nc2ccccc2)o1 (centres undefined)	1	48*	i	1	i	8	2	-4
O=C(Nc1cccc(C(=O)N2CCCCC2)c1)C1CCCCC1	.	-2	.	-11	.	.	.	.
COc1cc(/C=C/C(=O)OCC(=O)N(C)CC(=O)Nc2ccc(F)cc2)ccc1OC(F)F	0	-7	.	6	i	.	.	.
COc1cccc(C(=O)Nc2ccc(S(=O)(=O)Nc3cc(C)nc(C)n3)cc2)c1	4	-1	i	0	i	6	.	.
CCCSc1nsc(NC(=O)C(c2ccccc2)c2ccccc2)n1	3	-1	i	6	i	-2	.	.
CC(C)(C)NC(=O)C(c1ccc(C(F)(F)F)cc1)n1c(=O)c(-c2cc3ccccc3[nH]2)nc2ccccc21 (centres undefined)	.	45*	.	.	.	.	41*	66*
